As usually defined, the inhibition is the relative decrease from the control value, in per cent.

The whole screen tested about 96,000 compounds, of which about 20,000 (21%) were called active. These entries were drawn from the full list. Values without a mark were called inactive.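 How the source made its calls: active means CYP2C19 inhibition above a set limit at 5 µM in the primary screen (cut at about 50% in these data); inactive means the rest.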

Cytochrome P450 2C19 (Homo sapiens), sequence (P33261 whole entry, looked up): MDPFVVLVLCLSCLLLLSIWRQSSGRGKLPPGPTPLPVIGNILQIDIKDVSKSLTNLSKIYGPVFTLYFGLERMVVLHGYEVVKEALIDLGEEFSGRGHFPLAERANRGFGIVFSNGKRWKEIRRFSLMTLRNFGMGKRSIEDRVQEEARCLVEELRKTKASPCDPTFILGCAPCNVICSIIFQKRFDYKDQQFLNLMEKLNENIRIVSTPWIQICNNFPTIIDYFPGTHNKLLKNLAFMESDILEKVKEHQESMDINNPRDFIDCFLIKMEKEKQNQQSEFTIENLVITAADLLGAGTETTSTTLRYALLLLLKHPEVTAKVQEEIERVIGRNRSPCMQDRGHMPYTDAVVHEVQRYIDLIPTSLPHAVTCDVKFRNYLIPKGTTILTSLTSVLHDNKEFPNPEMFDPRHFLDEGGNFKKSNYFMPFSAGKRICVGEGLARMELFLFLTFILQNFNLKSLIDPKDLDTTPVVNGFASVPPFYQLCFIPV

This assay concerns the target Cytochrome P450 2C19 (Homo sapiens) (UniProt P33261). The assay can be described thus: blockers of cytochrome P450 2C19 activity – biochemical, luminescence, ADME assay, primary screen (AID 778).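 Further: plate controls were negative control wells for no effect and 2.5 mM tranylcypromine positive control for full effect.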 As to conditions: CYP2C19 Supersomes, luciferin-H EGE luminescence, 30 min; at 5 µM; hits give high values.
Consider `CN(C)CCCn1c(N)c(C#N)c2nc(C#N)c(C#N)nc21`, for which the inhibition is -1.9%. The value for `Cn1c(=NC(=O)c2ccco2)sc2cccc(F)c21` was 21.9%; that for `Fc1ccc2nc(Nc3nc4c(s3)CCCC4)sc2c1` was -8.1%; that for `Cc1nc(Nc2ccc3c(c2)OCCO3)c2nnn(Cc3ccccc3Cl)c2n1` was 83.2% (active).

With `CCOC(=O)c1ccc(N2C(=O)CC(Sc3nc(O)c(CC)c(=O)[nH]3)C2=O)cc1` (centres undefined), the inhibition was -1%.

As to `Cc1cccc(N2C(=O)SC(N(CC(=O)O)c3cccc(C)c3)C2=O)c1` (centres undefined), the inhibition is 1.5%.

As to `c1ccc2cc(OCCN3CCCC3)ccc2c1`, the inhibition is 4.2%. Then `CC(=O)N1CCN(C(=O)c2cccc(S(=O)(=O)Nc3ccc(C)cc3)c2)CC1`, with 11.6%; and `C=CCn1c(N)c(S(=O)(=O)c2cccs2)c2nc3ccccc3nc21`, with 80.5% (active); and `CC(=O)Oc1cc2c(C(=O)NCCN3CCOCC3)c(C)oc2c2ccccc12`, with 34.2%. Consider `CC1=CC(C)(C)N(C(=O)CSc2nnc(-c3ccccc3)o2)c2ccc(C)cc21`, for which the inhibition was 25.2%.

Regarding `O=C(Nc1nnc(SCc2c(Cl)cccc2Cl)s1)C1CCCO1` (centres undefined), the inhibition was 9.6%. Then `COCCOC(=O)C1=C(C)Nc2nc(C)nn2C1c1ccccc1` (centres undefined), with 17.9%; and `O=C1NC(c2ccncc2)Nc2sc3c(c21)CCCC3` (centres undefined), with 82.8% (active); and `Cc1ccc(CCn2c3c(c4ccccc42)CN(C)CC3)cn1`, with 7.8%. Turning to `COc1ccc2[nH]c(=O)c(CN(Cc3nnnn3CCc3ccccc3)CC3CCCO3)cc2c1` (centres undefined), the inhibition is 77.7% (active).

Consider `CCOc1ccc(NC(=O)CCC(=O)n2nc(C)cc2C)cc1`, for which the inhibition is -8.5%. For `COC(=O)c1ccc(Sc2ccc(F)cc2)c(N)c1`, the inhibition is 94.3% (active). The value for `COc1ccc(-c2cc(C)nc3nc(N)nn23)cc1` was -16.3%. `Cc1ccc(NC(=S)NC2CCCC2)cc1`: the inhibition was 54.5% (active). Then `CNC(=O)Nc1cc(C(C)(C)C)no1`, with 32.3%; and `CCNC(=S)Nc1cccc(Cl)c1C`, with 48%; and `C=CCn1c(Oc2ccc(C(=O)OC)cc2)nc2c1c(=O)n(C)c(=O)n2C`, with 5.6%. With `Cc1ccc(S(=O)(=O)n2nc(OC(=O)C(C)(C)C)cc2N)cc1`, the inhibition is 21.6%. Then `COC(=O)C(C)n1cnc2c(nnn2-c2cccc(Cl)c2)c1=O` (centres undefined), with 24.7%. The value for `O=C(c1cc(-c2ccccc2O)on1)N1CCCC1` was 17.3%. Then `Cc1cc(C)n(C(=O)c2ccc(S(=O)(=O)N3CCCC3)cc2)n1`, with 68.7% (active). Consider `COc1ccc(S(=O)(=O)N2CCOCC2)cc1C(=O)Nc1nc2ccccc2s1`, for which the inhibition was 0.4%. Then `CCn1c(SCC(=O)Nc2nc(C)cs2)nnc1C(C)NC(=O)c1ccccc1` (centres undefined), with 8.1%. The value for `CCOc1ccc(CCNC(=O)C(CC)n2nc(C)n3c(cc4sccc43)c2=O)cc1OCC` (centres undefined) was 57.8% (active); that for `COC(=O)C(NC(=O)c1ccc(OC)cc1)(Nc1ncc(S(=O)(=O)c2ccc([N+](=O)[O-])cc2)s1)C(F)(F)F` (centres undefined) was 33.8%. For `CS(=O)(=O)N(CC(=O)N1CCN(Cc2ccc3c(c2)OCO3)CC1)c1ccc2c(c1)OCO2`, the inhibition was -4.8%. The value for `c1ccc(COc2ccccc2CNCc2cccnc2)cc1` was 59.4% (active); that for `CCCSC1=C(C#N)C(c2ccccc2C)C(C(=O)OC)C(=O)N1` (centres undefined) was 41%; that for `Cc1ccccc1Nc1nnc(C)c(=O)[nH]1` was 0.4%. `Cc1csc(NC(=O)CN2CCCCCC2)n1`: the inhibition was 22.8%. The value for `Cc1nc2nc[nH]n2c(=O)c1NC(=O)c1cccc(OCC(C)C)c1` was -12.5%; that for `CC(=O)N1CC2(C)CN(C(C)=O)CC(C)(C1)C2=O` was 79.3% (active); that for `CCOC(=O)c1[nH]c2c(c1C)C(=O)CC(c1ccc(N(C)C)cc1)C2` (centres undefined) was 6.7%.

As to `Cc1ccc(-c2ccnc3nc(Sc4ncc(C(F)(F)F)cc4Cl)nn23)cc1`, the inhibition is 0%.

With `Cc1ccc(SCC(=O)c2sc(-c3ccccc3)nc2C)cc1`, the inhibition was 60.9% (active). Consider `c1ccc(CCN2CN=C(Nc3nc4ccccc4o3)NC2)cc1`, for which the inhibition is 29.5%. The value for `CN(C(=O)CSc1nc(C2CC2)nc2ccccc12)c1nc(-c2ccccc2)cs1` was 12.3%.

Regarding `Cc1ccc(-c2c3c(=O)n(C)c(=O)n(C)c3cn2-n2cnnc2)cc1`, the inhibition is -18.4%. Regarding `COc1ccc(-c2oc(/N=C/N3CCCC3)c(C#N)c2-c2ccc(OC)cc2)cc1`, the inhibition is 59.3% (active).

Take `c1ccc2c(c1)OCC(CNc1ncnc3nc[nH]c13)O2` (centres undefined): the inhibition was 4%. For `CCOC(=O)c1nnn(-c2nonc2-n2cccc2)c1CN1CCOCC1`, the inhibition is 3.7%. Then `Cc1oc(CC(C)C)c(CN2CCCC2)c1C(=O)O`, with -15.6%; and `COc1ccc(S(=O)(=O)N2CCCC(C(=O)Nc3ccc(NC(=O)c4ccccn4)cc3)C2)cc1` (centres undefined), with 20.8%; and `COC(=O)c1cc(OC)c(OC)cc1NC(=O)CSc1ccc(C)cc1`, with 29.5%.

For the molecule `CCOc1cc(-c2cc(-c3ccc(OC)cc3)nc(N)c2C#N)ccc1O`, the inhibition was 19.9%. Then `CCOc1ccc(CNC(=O)C2CC(=O)N(C3CCCC3)C2)cc1OC` (centres undefined), with -8%; and `CCOC(=O)C1CCCCN1Cc1ccc(OC)c(OC)c1OC` (centres undefined), with 58.1% (active); and `O=C(Oc1ccc2c(c1)CCC2)N1CCOCC1`, with 11.1%. Consider `CCOc1ccccc1-n1c(SCC(=O)N2CCCC2)nnc1-c1ccoc1C`, for which the inhibition was 2%.

Consider `CCn1cc(C(=O)NCc2ccc3c(c2)OCO3)c2cc(OC)c(OC)cc2c1=O`, for which the inhibition was 15.2%. The value for `COc1ccc(C)cc1S(=O)(=O)NC1CCCCC1` was 15%; that for `Cc1ccc(C)c(NC(=O)CSc2nnc(Cc3cccn3C)n2-c2ccc(F)cc2)c1` was 15.6%; that for `O=C(Nc1ccccc1)N1CCN(Cc2ccccc2)CC1` was 76.7% (active). Regarding `CCc1nc2ccccc2n(CCOCCOCCn2c(=O)c(CC)nc3ccccc32)c1=O`, the inhibition is 24.1%.

Regarding `O=C(CNC(=O)c1cc2c(s1)CCC2)Nc1ccccc1Br`, the inhibition is 7%. On to `CCOC(=O)c1cccc(NC(=O)CN(c2ccc(C)cc2)S(=O)(=O)c2c(C)noc2C)c1`, for which the inhibition is 17.3%.

Consider `CC(C)COC(=O)c1ccc(NC(=O)C2C3C=CC(C3)C2C(=O)O)cc1` (centres undefined), for which the inhibition is 54.2% (active).

Consider `Cn1c(=O)c2c(nc(SCCNS(=O)(=O)c3ccccc3)n2C)n(C)c1=O`, for which the inhibition is 73.3% (active).

Take `Cc1nnc2sc(-c3ccco3)nn12`: the inhibition was -0.9%. For the molecule `CC(C)c1nc2oc3c(N4CCN(C)CC4)ncnc3c2c2c1CCC2`, the inhibition was 22.2%. The value for `CCOC(=O)C1=C(C)N=c2s/c(=C\C(=O)OC)c(=O)n2C1c1ccc(OC)cc1` (centres undefined) was 67.5% (active); that for `CCn1cc(C(=O)N/N=C(/C)c2ccc(F)cc2)c(=O)c2cc(F)c(N3CCCC3)cc21` was 39.5%; that for `O=C(Cn1cnc2ccccc2c1=O)NCC1COc2ccccc2O1` (centres undefined) was 22.7%. Then `CC(=O)Nc1ccc(S(=O)(=O)Nc2ccc(N3CCOCC3)c(F)c2)cc1`, with 93.5% (active); and `COc1ccc(-c2noc(-c3ccc(C)cc3)n2)cc1`, with 6.2%; and `CN1C(=O)c2ccccc2C(C(=O)NCCCN2CCCC2)C1c1c[nH]c2ccccc12` (centres undefined), with -6.7%. `Fc1ccc(CSc2nnc(-c3cc4c(s3)-c3ccccc3CC4)o2)cc1`: the inhibition is 31.9%.

Consider `COc1cccc2c1OCC1COc3c(c(=O)n(C)c(=O)n3C)C21` (centres undefined), for which the inhibition is -1%. Take `Cc1ccc(N2C(=O)S/C(=C/c3cn(C)c4ccccc34)C2=O)cc1`: the inhibition is -7.8%. As for `COc1cc(C2C(C(=O)c3ccc(C)o3)=C(O)C(=O)N2CCc2ccccc2)ccc1O` (centres undefined), the inhibition is -1.7%. Consider `CN1CC(c2ccccc2)C2(COc3ccccc3C2=O)C12C(=O)Nc1ccccc12` (centres undefined), for which the inhibition was 46.7%.

As for `Cc1ccc(-c2noc(CSc3nnc(-c4cccs4)n3C)n2)cc1`, the inhibition is 23%. Turning to `CNC(=O)c1nnn(-c2ccccc2)c1C(=O)NC`, the inhibition was -4%.

Regarding `COc1ccc(Nc2ncc(C(=O)N3CCN(c4ccccc4OC)CC3)c3ccccc23)cc1`, the inhibition was 51.6% (active).

As to `O=C(CSc1ncccn1)NCCc1ccccc1`, the inhibition is 80.6% (active). `O=C(/C=C/c1ccco1)Nc1cccc(-c2nc3ccccc3[nH]2)c1`: the inhibition was 47.9%. The value for `COc1ccc(S(=O)(=O)N2CCCCC2)cc1Br` was 92% (active); that for `C=C(C)CSc1nnc(-c2ccc(C)cc2)n1N` was 17%; that for `Cc1cccc(N2C(=O)C3C(c4ccccc4)OC4(C(=O)c5ccccc5C4=O)C3C2=O)c1` (centres undefined) was -10.6%.

As for `O=C1c2ccccc2C(=O)N1CCc1nn[nH]n1`, the inhibition is -6.8%.

Regarding `Fc1ccc(-c2nnc(CSc3nnc(-c4ccc5c(c4)OCO5)o3)o2)cc1`, the inhibition was -7.5%.

In the case of `CC(=O)CCS(=O)(=O)c1ccc(C)c(C)c1`, the inhibition was 35.1%. Then `CCc1c(C)nc(N2CCN(Cc3ccccc3)CC2)[nH]c1=O`, with 2.4%; and `Cc1ccc(NC(=O)N2CCC(C(=O)NCc3ccc(F)cc3)CC2)cc1`, with 4.7%. For the molecule `CN(C)C(=O)c1cc(Br)ccc1Cl`, the inhibition was 4%. In the case of `Cc1csc(NC(=O)C2CCCN2C(=O)OCC(C)C)n1` (centres undefined), the inhibition was 29.2%. `CCSc1nc(=S)n(CC)c(C)c1C(C)=O`: the inhibition is -23.9%. The value for `N#Cc1nc(N)nc(N(c2ccccc2)c2ccccc2)n1` was 10.4%; that for `Cc1cc(=O)n2c3c(cccc13)CCC2` was 18.8%. Take `CCCSC(=S)NC1CCS(=O)(=O)C1` (centres undefined): the inhibition was 13.9%. The value for `COc1ccc(C2C=C(c3ccc(Br)cc3)Nc3nc(NS(C)(=O)=O)nn32)cc1` (centres undefined) was 3.9%; that for `CCN1CCN(C(=O)c2cc3cc4ccc(OC)cc4nc3s2)CC1` was -9.4%.

For the molecule `Cc1ccc(C)c(NC(=O)C2CC(=O)N(C(C)C)C2)c1` (centres undefined), the inhibition was -10.6%.

Turning to `N#Cc1ccsc1NC(=O)CN1CCCCC1`, the inhibition was -6.2%. Then `CCCc1ccc(-c2c(C)sc(NC(=O)c3ccnn3C)c2C#N)cc1`, with 23.9%; and `COc1ccc(C(=O)OCC(=O)NCC2CCCCC2)cc1S(=O)(=O)N1CCCc2ccccc21`, with -0.1%.

Take `Cn1c(=O)c2c(nc(NCCc3ccccc3)n2Cc2ccccc2)n(C)c1=O`: the inhibition is 8.9%.

For the molecule `CCCCNC(=O)c1onc(CSc2cccc(OC)c2)c1C(=O)O`, the inhibition is 12.9%.

(Values after PubChem BioAssay AID778 (Sanford-Burnham Center for Chemical Genomics, 2007).)
